Measurements taken from PubChem BioAssay (NCI).
This is part of a sample that, as a whole, favours compounds with a hit. Of some 79,000 tested, about 15% had one in any assay. Values without a mark were called inactive. Active and inactive are the calls of the source. Cut-off read from the data, not from the text of the source: active = growth inhibition above about 70%; inactive = the rest.

Assay: NCI Yeast Anticancer Drug Screen. Data for the rad50 strain (AID 155);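 note: 0% = growth of vehicle-only cultures of the same strain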
Conditions: S. cerevisiae rad50 strain growth inhibition; at 50.0 µM; stronger effect = higher value
Procedure: Growth inhibition of yeast strains with defined genetic alterations is measured as a screen for potential anti-cancer activity. Selected strains with alterations in DNA damage repair or cell cycle control were exposed to compounds and growth inhibition was measured relative to vehicle treated controls. The strain used in this assay is rad50

Compound	growth inhibition
Clc1ccc(CCc2ccncn2)c(Cl)c1	17.5%
CN1CCc2c1nc(-c1ccc([N+](=O)[O-])cc1)c1c2N(C)CC1	13.2%
CCOC(=O)CC/C(=C\NC(=O)c1ccccc1)NC(=O)c1ccccc1	-9%
c1ccc2c(c1)Oc1ccccc1S2	-14.2%
CC(C)CCCC(C)[C@H]1CCC2[C@@H]3CCC4Cc5nc6c(nc5C[C@]4(C)C3CC[C@@]21C)CC1CC[C@@H]2C(C[C@@H](O)[C@@]3(C)C2C[C@@H]2OC4(CCC(C)CO4)C(C)[C@@H]23)[C@@]1(C)C6 (stereo not given in full)	-19.6%
CCc1cc(C)cc(CC)c1N	5.45%
O=c1[nH]c(=O)c2[nH]cnc2[nH]1	8.05%
N#CC(C#N)=C1CCNCC1	-12.8%
COc1cc(N=Nc2ccc(N)nc2N)c(OC)cc1N=Nc1ccc([N+](=O)[O-])cc1	12.6%
Cc1ccc(C)c(NC(=O)Nc2ccc(Nc3ccccc3)cc2)c1	-6.3%
O=C1NC(Cc2cccc(I)c2)C(=O)N1c1ccccc1 (stereo not given)	37.3%
[O-]c1on[n+](-c2ccccc2)c1CN1CCOCC1	-8.2%
N#CC(C#N)=NNc1ccc2cn[nH]c2c1	-11.1%
CCOP(=O)(OCC)OC1CC(n2cnc3c(N(CC)CC)ncnc32)OC1CO[Si](C)(C)C(C)(C)C (stereo not given)	19.1%
N#Cc1c(-c2ccccc2)cc(-c2ccc(Cl)cc2)[nH]c1=S	5.3%
COC(=O)C1Cc2cc(OC)c(OC)cc2C(c2ccc(OC)c(OC)c2)C1C(N)=O (stereo not given)	-7.9%
CCCCC1CCC(C(=O)O)=NC1 (stereo not given)	5.65%
Cc1ccn2nnnc2c1	-8.45%
NC(N)=NS(=O)(=O)c1ccc(N=Cc2c3ccccc3nc3ccccc23)cc1	98.7% (active)
CCCCCCCCCc1cc(-c2ccc(C=O)s2)sc1-c1ccc(C=O)s1	8.8%

Compound	growth inhibition
COC(=O)C(=O)c1cc(C)n(C)c(=O)c1CN1C(=O)c2ccccc2C1=O	-14.2%
C1CCC(C(CCCCC(C2CCCCC2)C2CCCCC2)C2CCCCC2)CC1	46.5%
COc1cccc2c1ccc1nonc12	0.05%
O=C(O)CCSC1=CC(=O)C(SCCC(=O)O)=CC1=O	5.35%
CC(=O)CC(=O)N1C(C)CCCC1C (stereo not given)	-12.3%
CC(C)=C1CCC(CN2CCCC2)C1=O (stereo not given)	20.1%
COC(=O)c1ccc(CSc2ccccc2NC(=S)Nc2cccc(SC)c2)o1	-15.2%
N#Cc1ccc(-c2nc3ccc(Cl)cc3[nH]2)cc1	-47.9%
COc1ccc(NC(=O)c2cccc([N+](=O)[O-])c2)cc1	8.1%
CCCNc1ncnc2[nH]ncc12	-44.1%
Cc1ccc(S(=O)(=O)/C(C#N)=C\N2CCNC2=S)cc1	-11.7%
COc1cc(C(C)(C)C)c2oc3c(c2c1)C(=O)C(C(C)(C)C)=CC3(OC)OC	13.4%
Cc1cc(N(CCC#N)CCC#N)ccc1N=Nc1cccc(C(=O)O)c1	-40.4%
COc1ccc2cc(C(=O)Nc3ccc(O)c(C(=O)O)c3)ccc2c1OC	-2.2%
c1cnc(NC(Nc2cnccn2)C2CCCCC2)cn1	-2.25%
Cc1ncc([N+](=O)[O-])n1CCN(C)CCCCn1ccnc1[N+](=O)[O-]	-0.3%
COc1ccc(NC(N)=O)cc1	12.2%
O=C(C1OC1c1cccc([N+](=O)[O-])c1)C12CC3CC(CC(C3)C1)C2 (stereo not given)	12.5%
N#Cc1c(-c2ccc(Cl)cc2)c2c(n(C3OC(CO)C(O)C(O)C3O)c1=S)CCC2 (stereo not given)	12.5%
CN(C)C(=S)c1cccc2ccccc12	5.1%
